Potency and affinity values are given separately.
What was measured:
[1] = tested on: Klebsiella pneumoniae; settings: Concentration 32 ug.mL-1;; ASSAY_TEST Inhibition of Bacterial Growth; detection method Absorption (OD600); MEDIA CAMHB; plate type 384well; NBS; CORNING #3640; time 18 hr
[2] = tested on: Candida albicans; settings: Concentration 32 ug.mL-1; ASSAY_TEST Inhibition of Fungal Growth; detection method Absorption (OD530)
[3] = tested on: Cryptococcus neoformans; settings: Concentration 32 ug.mL-1; ASSAY_TEST Inhibition of Fungal Growth; detection method Resazurin; Absorption (OD600-OD570); plate type 384well; NBS; CORNING #3640

| SMILES | Inhibition [1] | Inhibition [2] | Inhibition [3] |
| --- | --- | --- | --- |
| CCOc1ccc(-n2ccn3c(SCC(=O)NCc4ccc(Cl)cc4)nnc3c2=O)cc1 | 11.7% | 0.49% | -7.68% |
| COc1cccc(NC(=O)Cn2nc3c(Sc4ccccc4)nccn3c2=O)c1 | 2.45% | 7.99% | -6.51% |
| CCOC(=O)c1ccccc1NC(=O)CSc1nc2ccccc2n2c(C(C)C)nnc12 | 12.78% | 1.73% | -19.92% |
| Cc1ccc(-c2ccc3nn(Cc4c(F)cccc4Cl)c(=O)n3n2)cc1 | 17.42% | -0.59% | -15.06% |
| COc1ccc(NC(=O)Cn2nc3c(N4CC(C)CC(C)C4)nccn3c2=O)c(OC)c1 (stereo not given) | 17.76% | 1.51% | -7.52% |
| COc1ccc(N(Cc2cc(F)cc(F)c2)S(=O)(=O)c2ccc3nnc(C)n3c2)cc1 | 10.99% | 0.79% | -7.83% |
| O=c1n(Cc2cccc(C(F)(F)F)c2)nc2c(S(=O)(=O)N3CCCC3)cccn12 | 13.65% | 1.01% | -8.52% |
| COc1cccc(Sc2nc3ccccc3n3c(=O)n(CC(=O)Nc4cccc(C#N)c4)nc23)c1 | 5.87% | 14.41% | -21.13% |
| Cc1[nH]c2ccccc2c1C(=O)CSc1nnc2c(=O)n(-c3ccccc3)ccn12 | 21.07% | 0.47% | -10.08% |
| CCOC(=O)c1ccc(NC(=O)Cn2nc3c(SC4CCCCC4)nccn3c2=O)cc1 | 11.88% | -1.98% | -30.92% |

— ChEMBL document CHEMBL4513146, “CO-ADD screening of Karazin Kharkiv National University (Ukraine) compounds”
